Bioassay records as filed in PubChem.
This is a sample that favours compounds with a hit; in the whole collection about 11% have one here.
HEK cytotox = HEK 293 cell cytotoxicity; HEK 293 viability, ATP luminescence (CellTiter-Glo), 48-72 h; Potency, µM (titrated, usually from 115 µM), for the others: at the highest dose activity change, negative = cytotoxicity, hits mostly inhibitors; actives 6.6% (n = 94,000); also: % is scaled to controls: 0 for no effect and ±100 for the full control effect; nearly all actives have a fitted effect of over 60% in size
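Viability of HEK 293 cells, plated at 250 cells/well, was judged by cellular ATP after compound treatment for 48 or 72 hr. Luminescence was imaged 10 min after CellTiter-Glo addition at room temperature.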
NIH3T3 tox = cytotoxic compounds in NIH 3T3 cells; NIH 3T3 viability, CellTiter-Glo ATP luminescence, 48-72 h; Potency, µM (top dose mostly 96.7 µM), without a hit: at the highest dose activity change, negative = cytotoxicity, actives largely listed as inhibitors; actives 4.3% (n = 94,000); AID 1345082; also: % is scaled to controls: 0 for no effect and ±100 for the full control effect; nearly all actives have a fitted effect of over 55% in size
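NIH 3T3 cells at 400 cells/well received 23 nL of compound by pintool and were incubated 48 or 72 h at 37 °C. Viability was read as ATP-coupled CellTiter-Glo luminescence.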
NPR1 antag = antagonists of human natriuretic peptide receptor Npr1; Potency, µM (top dose mostly 46.3 µM), for inactives: at the top dose activity change, negative = inhibition, most hits filed as inhibitors; HEK293 hNpr1 GloSensor cGMP, ANP-stimulated luminescence; actives 1.6% (n = 76,000); calls by dose curve; also: % is scaled to controls: 0 for no effect and ±100 for the full control effect; nearly all actives have a fitted effect of over 60% in size
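HEK293 cells stably expressing human Npr1 and cGMP GloSensor pGS-40F, loaded 2 h with 2% GloSensor reagent, given compound 30 min at room temperature. Luminescence read before and 20 min after 0.1 nM hNppA.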
Luciferase inh = inhibitors of firefly (Photinus pyralis) luciferase | purified P. pyralis luciferase, luminescence, biochemical | P08659 | Potency, µM (highest dose often 115 µM), hits mostly inhibitors | actives 2.5% (n = 76,000); also: % is scaled to controls: 0 for no effect and ±100 for the full control effect; nearly all actives have a fitted effect of over 65% in size
Target sequence (P08659 whole entry, looked up): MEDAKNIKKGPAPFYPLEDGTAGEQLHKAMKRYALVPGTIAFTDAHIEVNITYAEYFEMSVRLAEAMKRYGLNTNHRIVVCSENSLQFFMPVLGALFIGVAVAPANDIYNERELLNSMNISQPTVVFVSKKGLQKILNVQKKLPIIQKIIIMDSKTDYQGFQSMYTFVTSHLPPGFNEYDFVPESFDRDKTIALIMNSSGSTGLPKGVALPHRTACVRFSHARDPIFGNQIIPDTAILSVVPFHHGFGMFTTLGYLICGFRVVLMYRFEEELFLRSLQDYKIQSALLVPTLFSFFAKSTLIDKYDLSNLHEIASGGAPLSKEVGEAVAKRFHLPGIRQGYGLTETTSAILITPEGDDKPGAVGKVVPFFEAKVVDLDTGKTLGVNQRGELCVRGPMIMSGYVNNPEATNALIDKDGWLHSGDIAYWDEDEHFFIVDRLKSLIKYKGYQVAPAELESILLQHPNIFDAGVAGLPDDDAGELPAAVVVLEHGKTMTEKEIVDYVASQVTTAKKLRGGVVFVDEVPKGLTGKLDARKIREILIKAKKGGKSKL
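Luminescence read by CCD imaging after purified firefly luciferase (10nM final) was added to substrate buffer holding 10uM D-luciferin and 10uM ATP, pH 7.5, pre-dosed with compound.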
NPR1 antag cnf = confirmation of human Npr1 natriuretic peptide receptor antagonists. shares compounds with NPR1 antag. HEK293 hNpr1 cGMP GloSensor luminescence, ANP-stimulated. actives 76% (n = 1,400). AID 1347044. Potency, µM (highest dose often 57.6 µM), without a hit: top-dose activity change, negative = inhibition, hits mostly inhibitors; calls by dose curve; also: nearly all actives have a fitted effect of over 70% in size
Npr2 selectivity = antagonizes human Npr2, subtype selectivity check. shares compounds with NPR1 antag. HEK293 hNpr2 GloSensor cGMP luminescence, CNP-stimulated. Potency, µM (titrated, usually from 57.6 µM), for the others: at the top dose activity change, negative = inhibition, most hits filed as inhibitors. actives 67% (n = 1,400). AID 1347046; calls by dose curve; also: nearly all actives have a fitted effect of over 70% in size
FLuc inh counter = FLuc enzyme inhibition, Npr1 counter-screen; shares compounds with NPR1 antag; purified FLuc enzyme, luminescence, Km substrate; Potency, µM (series often up to 57.6 µM), inactives show top-dose activity change, negative = inhibition, actives largely listed as inhibitors; actives 0.7% (n = 1,400); AID 1347047; also: 0% is about no effect
GloSensor cGMP = reduces cGMP signal in GloSensor control cells; shares compounds with NPR1 antag; AID 1347051; Potency, µM (series often up to 57.6 µM), inactives show at the highest dose activity change, negative = inhibition, most hits filed as inhibitors; actives 69% (n = 1,400); HEK293 GloSensor cGMP, SNP-stimulated, luminescence; calls by dose curve; also: % is scaled to controls: 0 for no effect and ±100 for the full control effect; nearly all actives have a fitted effect of over 70% in size
An asterisk follows results filed as active; i = inactive; ? = inconclusive; nt = no result shown; [ ] = remark or other dose. Unless noted, calls follow the shape of the dose curve; as a rule, active = well fitted curve in the direction sought with a large enough effect; inconclusive = small, poorly fitted or top-dose-only effect, or another doubt; inactive = no such curve, though single readings can be large; an effect the other way counts as inactive or inconclusive. Potency is read from the fitted curve at half-maximal effect.

SMILES | HEK cytotox | NIH3T3 tox | NPR1 antag | Luciferase inh | NPR1 antag cnf | Npr2 selectivity | FLuc inh counter | GloSensor cGMP
COc1ccc(-c2cnc3[nH]cc(CC(=O)Nc4cccc(N(C)C)c4)c3c2)cc1 | ? | ? | ? | i | ? | ? | -9%[86.2 µM] | -25%[86.2 µM]
COCCN(C)C(=O)c1ccc2c(c1)NC(C)(COc1cccnc1)CO2 (stereo not drawn) | ? | ? | ? | i | nt | nt | nt | nt
CN(Cc1cccc(C(F)(F)F)c1)C(=O)Cc1ccc(F)cc1 | ? | ? | 16%[70.6 µM] | ? | nt | nt | nt | nt
COc1ccc(C(C)NC(=O)C2CCN(c3cc(C(F)(F)F)ncn3)CC2)cc1 (stereo not drawn) | ? | ? | 16µM* | i | 24µM* | 27µM* | 2% | 22µM*
COC(=O)N1CCCCC(NC(=O)CCCc2nc(-c3ccccc3C)no2)C1 (stereo not drawn) | 35µM* | ? | 13µM* | i | 17µM* | 19µM* | -1% | 19µM*
Cc1cnc(C)c(-c2cc(O)c3c(c2)CN(C(=O)c2ccncn2)CCO3)n1 | -1% | -19% | 1% | i | nt | nt | nt | nt
Cc1ccc(-c2cn3c(n2)CO[C@@H](CNC(=O)CCC(=O)O)C3)cc1 | i | i | -3%[70.6 µM] | ? | nt | nt | nt | nt
O=C(NCCC1CCN(C(=O)Nc2cccc(F)c2)CC1)c1ccccc1 | -5% | -24% | 2% | ? | nt | nt | nt | nt
O=C1NC2(CCN(Cc3ccc(OC(F)(F)F)cc3)C2)OCc2ccccc21 (stereo not drawn) | 79µM* | -18% | ? | i | 22µM* | 22µM* | 2% | 17µM*
CN(Cc1cccnc1)c1ccc2ncc(Nc3cccc(C(F)(F)F)c3)n2n1 | 40µM* | ? | 13µM* | i | 14µM* | 16µM* | -3%[86.2 µM] | 13µM*
COc1ccccc1Nc1ncc2c(n1)CN(C(=O)c1ccccc1)CCN2 | ? | ? | 32µM* | i | 40µM* | ? | -11%[86.2 µM] | 40µM*
COc1ccc(CC(=O)NC2CCN(c3cc(-c4ccc(F)cc4)[nH]n3)C2)cc1OC (stereo not drawn) | ? | ? | 13µM* | i | 22µM* | 22µM* | -1% | 24µM*
CCOc1ccc(C(=O)NC2CCN(c3cnn(CC)c(=O)c3)CC2)cc1 | -5% | 28µM* | -11% | i | -7% | -22% | 1% | ?
Cc1ccccc1-c1cnc2[nH]cc(CC(=O)NCc3ccccc3)c2c1 | ? | -21%[138 µM] | 13µM* | i | 25µM* | 25µM* | 0%[86.2 µM] | 14µM*
O=C(NC1CCN(c2cc(-c3ccccc3)[nH]n2)CC1)c1ccccc1 | ? | ? | -25% | i | nt | nt | nt | nt
Cc1nc(N2CCC(C(=O)NC3CCCCCCC3)CC2)cc(C(F)(F)F)n1 | ? | -37% | 10µM* | ? | 7.7µM* | 14µM* | 1% | 7.7µM*
COCCN1C(=O)c2cccn2CC1CNC(=O)c1cc(-c2ccc(F)cc2)n[nH]1 (stereo not drawn) | -24% | -29% | nt | nt | nt | nt | nt | nt
C#CCN(C)C(=O)c1onc(-c2ccc(OC)cc2)c1[C@H](C)O | -21%[172 µM] | -12%[138 µM] | 7%[70.6 µM] | i | nt | nt | nt | nt
COc1ccc(C2Cn3nnc(C(=O)NC4CCCCCCC4)c3CO2)cc1 (stereo not drawn) | ? | ? | ? | i | ? | ? | -1% | 19µM*
Cc1ccc(CN2CCCC(c3nc(C(C)C)no3)CCNC(=O)CC2)o1 (stereo not drawn) | ? | -22% | 0% | i | nt | nt | nt | nt
O=C(OCc1ccccc1)N1CCCN(c2cc(C3CC(O)C3)ncn2)CC1 (stereo not drawn) | ? | -27% | 8.9µM* | i | 15µM* | 15µM* | 5% | 14µM*
Cc1cccc(-c2noc([C@@H]3Cc4nc[nH]c4CN3C(=O)c3ccccc3C(=O)O)n2)c1 | -15%[172 µM] | -5%[174 µM] | 4%[70.6 µM] | ? | nt | nt | nt | nt
CC(=O)N1CCC(Nc2cc(-c3ccc(Cl)cc3)nc3c(C)noc23)CC1 | ? | ? | 0%[70.6 µM] | i | nt | nt | nt | nt
COc1ccc(-c2ccc3nnc(CNC(=O)COc4ccccc4)n3n2)cc1 | -18% | -23% | 12% | i | nt | nt | nt | nt
O=C(CC1CCN(C(=O)NC2CCCCC2)C1)NCc1ccccc1 (stereo not drawn) | -23% | -26% | 0% | i | nt | nt | nt | nt
SMILES | HEK cytotox | NIH3T3 tox | NPR1 antag | Luciferase inh | NPR1 antag cnf | Npr2 selectivity | FLuc inh counter | GloSensor cGMP
COc1ccc(C(=O)Nc2ccc(-c3noc([C@@H]4CCCN4Cc4ccco4)n3)cn2)cc1 | ? | ? | 13µM* | i | 14µM* | 19µM* | ? | 17µM*
Cn1ccc2c(C(=O)NCc3cccnc3)nc(-c3cccc4cc[nH]c34)cc21 | ? | ? | ? | i | ? | ? | -3%[86.2 µM] | -20%[86.2 µM]
CCCCNC(=O)c1cccc(-c2cc(N3CCN(C)CC3)nc(N)n2)c1 | ? | -8% | ? | i | ? | -28% | 1% | ?
N#Cc1cccc(C(=O)N2CCC3(CC2)NC(=O)N(Cc2ccccc2)C3=O)c1 | -4% | -11% | 1% | i | nt | nt | nt | nt
Cc1cccc2c1nc1n2[C@@H](CNCc2ccccc2)COC1 | ? | ? | 20µM* | i | 31µM* | 31µM* | 3%[86.2 µM] | 22µM*
CCOc1ccccc1CN1CCNC(=O)C1CC(=O)NCc1ccco1 (stereo not drawn) | -19% | 0% | 7% | i | nt | nt | nt | nt
COc1ccc(CN2CC3(CCN(C(=O)c4ccc(F)c(Cl)c4)CC3)C2=O)cc1 | ? | ? | -21% | i | nt | nt | nt | nt
CCCNC(=O)[C@@H]1CCCN1[C@@H](C(=O)NC)c1ccc(OC)cc1 | -26%[172 µM] | -17%[174 µM] | 3%[70.6 µM] | i | nt | nt | nt | nt
CC1=C(C(=O)OC(C)C)C(c2ccc(C)cc2)CC(=O)N1Cc1cccc(C#N)c1 (stereo not drawn) | 35µM* | ? | ? | i | ? | ? | 1% | -2%
Cc1nn2c(c1-c1ccccc1Oc1ccccc1)N(Cc1cccc(C#N)c1)CCC2 | 8.9µM* | 8.9µM* | 3.2µM* | i | 2.2µM* | 4.4µM* | -3%[86.2 µM] | 1.8µM*
O=C(Cc1ccc(F)cc1)N1CCN(C(=O)c2nnn3c2COC(c2ccc(Cl)cc2)C3)CC1 (stereo not drawn) | ? | -25% | 13µM* | i | 24µM* | ? | -1% | 22µM*
COc1ccc([C@@H]2CN(c3nnnn3-c3ccccc3)C[C@H]2NC(C)=O)cc1 | -22% | -20% | ? | i | ? | ? | 1% | 2%
O=C(NCCc1ccncc1)C1CN(C(=O)CCc2ccccc2)CC12CCOCC2 (stereo not drawn) | 0% | i | 4% | i | nt | nt | nt | nt
